Source: PubChem BioAssay (NCI)
The panel holds about 83,000 compounds, 20% with a hit somewhere; the sample as a whole holds those more often.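 48-hour exposure, single concentration, 96-well plates; percent growth endpoint where 0 means no net growth. Active: below 10.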 Unmarked numbers belong to inactive results. Activity calls are given as the source filed them.

What was measured:
Assay in all cases: NCI-60 one-dose screen, 48 h (100 = growth as untreated, 0 = no growth, -100 = all killed)
Settings in all cases: 10 µM unless noted
[1] = system: NCI-H23 lung
[2] = system: NCI-H226 lung
[3] = system: NCI-H322M lung
[4] = system: HOP-62 NSCLC
[5] = system: NCI-H460 lung
[6] = system: HOP-92 NSCLC
[7] = system: NCI-H522 lung
[8] = system: A549/ATCC NSCLC
[9] = system: 786-0 renal
[10] = system: COLO 205 colon

Structure (SMILES) | growth [1] [%] | growth [2] [%] | growth [3] [%] | growth [4] | growth [5] | growth [6] | growth [7] | growth [8] [%] | growth [9] | growth [10]
COc1cc([N+](=O)[O-])c2nc(C)ccc2c1[N+](=O)[O-] | 105 | 104 | 139 | 132% | 115% | 96.3% | 87.2% | 107 | 105% | 77.6%
CC(C)(C)C(=O)OCOP(=O)(NCc1ccccc1)C1CCCN(O)C1=O (stereo not given) | 49.1 | 32.4 | 27.8 | 23.4% | 7.07% (active) | 34% | 8.18% (active) | 29.9 | 23.9% | 45.7%
CNC(=O)Oc1ccc(C(C)(C)C)cc1OC(=O)NC | 100 | 93.6 | 112 | 88.7% | 102% | 95.2% | 84.8% | 90.5 | 89.4% | 87%
COC(=O)[C@H](Cc1ccccc1)NNC(=O)c1csc([C@@H](C[C@H](C(C)C)N(C)C(=O)[C@@H](NC(=O)[C@H]2CCCCN2C)C2CC2)OC(C)=O)n1 | 29.2 | 36.5 | 46.7 | 8.12% (active) | 3.02% (active) | 3.84% (active) | -19.2% (active) | 15.3 | 11.9% | -60.3% (active)
CC[C@]12C=CCN3CC[C@]4(C(=C(C(=O)OC)C1)Nc1cc(OC)c(OC(C)=O)cc14)[C@@H]32 | 20.7 | 34.4 | 39 | 20.5% | 8.27% (active) | 4.72% (active) | -1.97% (active) | 16 | 5.06% (active) | -22.8% (active)
Cn1cc(C2=C(c3cn(C4CCN(Cc5ccccn5)CC4)c4ccccc34)C(=O)NC2=O)c2ccccc21 | 53.6 | 93.5 | 37.2 | 68% | 74.9% | 69.8% | 48.8% | 50.8 | 79.7% | 6.03% (active)
CN(C)C1C(=O)C(C(N)=O)=C(O)C2(O)C(=O)C3=C(O)c4c(O)cccc4C(C)(O)C3CC12.[Cl][Sb]([Cl])[Cl] (stereo not given) | 46.1 | 86.6 | 46.3 | 45.8% | 4.47% (active) | -5.57% (active) | 4.59% (active) | 26.1 | 26.6% | 96.5%
COC(=O)[C@@H](C)C[C@H](Cc1ccccc1)NC(=O)c1csc([C@@H](C[C@H](C(C)C)N(C)C(=O)C2(NC(=O)[C@H]3CCCCN3C)CC2)OC(C)=O)n1 | 15.7 | 50.8 | 44.8 | 9.05% (active) | 3.12% (active) | -3.99% (active) | 1.55% (active) | 11.7 | 17.6% | -55% (active)
COc1ccc(/C=C\c2cc(OC)c(OC)c(OC)c2)c(NS(=O)(=O)c2ccc(C)cc2)c1O | 23.2 | 33.9 | 43.6 | 80.7% | 6.42% (active) | 44.4% | -17.3% (active) | 26.6 | 18.8% | -15.5% (active)
CCCCN(CCCC)P(=O)(Oc1ccccc1)Oc1ccccc1 | 53.7 | 73.9 | 85.1 | 85.8% | 59.9% | 48.3% | 37.9% | 49 | 75% | 75.2%
CC12CCC(O)CC1=CCC1C2CCC2(C)C(O)CCC12 (stereo not given) | 111 | 90 | 101 | 103% | 101% | 85.4% | 94.8% | 109 | 103% | 106%
COC1OC(CO)C(O)C(O)[CH]1[Hg][O]C(C)=O (stereo not given) | 94.2 | 100 | 91.7 | 102% | 94.9% | 123% | -42.7% (active) | 94.9 | 106% | 98%
C=C(C)[C@@]12OC3(/C=C/C=C/CCCCC)O[C@@H]1[C@@H]1[C@@H]4O[C@]4(CO)[C@@H](O)[C@]4(O)C(=O)C(C)=C[C@H]4[C@@]1(O3)[C@H](C)[C@H]2OC(=O)c1ccccc1 | 46.3 | 79.2 | 76.6 | 22.5% | 22.1% | 35.1% | 78.8% | 32.8 | 45.8% | 4.17% (active)
